CYP2C9 inh – human CYP2C9 inhibition; P11712; CYP2C9 Supersomes, luciferin-H conversion, luminescence; inhibition, % at 5 µM; 96,000 tested, 20% active; AID 777;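 active = blocking of liver enzyme CYP2C9 beyond about 50% at 5 µM, limit read from the data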
Target sequence (P11712 whole entry, looked up): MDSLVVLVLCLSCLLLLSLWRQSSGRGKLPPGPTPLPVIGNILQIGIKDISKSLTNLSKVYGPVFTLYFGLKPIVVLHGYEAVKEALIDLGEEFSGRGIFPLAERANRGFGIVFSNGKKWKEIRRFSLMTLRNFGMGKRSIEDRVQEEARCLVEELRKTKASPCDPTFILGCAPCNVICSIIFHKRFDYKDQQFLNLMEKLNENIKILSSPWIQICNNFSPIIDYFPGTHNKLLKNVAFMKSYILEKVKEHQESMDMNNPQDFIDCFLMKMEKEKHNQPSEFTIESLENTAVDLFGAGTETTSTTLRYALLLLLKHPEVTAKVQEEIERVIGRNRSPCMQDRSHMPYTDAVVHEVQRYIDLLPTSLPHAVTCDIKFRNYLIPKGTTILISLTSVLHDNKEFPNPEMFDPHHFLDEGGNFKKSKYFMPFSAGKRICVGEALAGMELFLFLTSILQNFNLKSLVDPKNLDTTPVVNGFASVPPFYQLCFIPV
CYP2C19 act – activators of human cytochrome P450 2C19. P33261. recombinant CYP2C19, luciferin-H EGE luminescence; stronger effect = higher value; 0 = fully inhibited enzyme, 1 = untreated enzyme. activation factor at 5 µM. 96,000 tested, under 10 active;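 active = activation factor of at least 2 at 5 µM in the primary screen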
E-sel TNF inh – blocks E-selectin expression induced by TNF alpha. HUVEC TNFa-induced E-selectin immunofluorescence, high content. AID 1246. 120,000 tested, 0.71% active. inhibition, % at 2 µM;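 active = inhibition above the batch mean plus 3 SD, and confirmed as a hit on visual image review, cut at about 43% in these data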
cytoskel mod – modifiers of cytoskeleton assembly; HUVEC TNFa F-actin phalloidin imaging, high content; inhibition, % at 2 µM; 91,000 tested, 0.18% active; AID 836;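 active = inhibition above the batch mean plus 3 SD and confirmed as a hit by visual image inspection, cut at about 30% in these data, passing the limit was not always enough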
CYP2C9 act – increases human cytochrome P450 2C9 activity; activation factor at 5 µM; recombinant CYP2C9, luciferin-H conversion, luminescence; stronger effect = higher value; factor 1 = untreated enzyme, 0 = blocked; 96,000 tested, 1.4% active; P11712; AID 1024;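 active = activation factor of 2 or more for CYP2C9 at a 5 µM dose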
CYP2C19 inhib – blocks human cytochrome P450 2C19 | 96,000 tested, 21% active | P33261 | inhibition, % at 5 µM | CYP2C19 Supersomes, luciferin-H EGE luminescence, 30 min | AID 778;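 active = CYP2C19 inhibition above a set limit at 5 µM in the primary screen, cut at about 50% in these data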
Numbers stand for hits; . = inactive; / = not tested or not shown. A selection: hits, their analogues and other compounds. The true share with any hit is near 22%.

SMILES	CYP2C9 inh	CYP2C19 act	E-sel TNF inh	cytoskel mod	CYP2C9 act	CYP2C19 inhib
O=C(NC1(C(=O)NC2CCCCC2)CCCCC1)c1ccc2c(c1)OCO2	/	/	.	.	/	/
CCN1CCN(c2ncnc3c2sc2nc(N4CCOCC4)c4c(c23)CCC4)CC1	54.3	.	/	/	.	72.8
COc1ccc(N2C(=O)CSC2c2ccncc2)cc1 (configuration not stated)	58	.	.	/	.	.
S=c1[nH]nc(-c2ccc(Cl)cc2)n1Cc1ccccc1	/	/	.	.	/	/
Cc1ccc(S(=O)(=O)CC(=O)N(C)C)cc1	/	/	.	.	/	/
COc1ccccc1N1CCN(S(=O)(=O)Cc2ccccc2Cl)CC1	.	.	.	/	4.3	73
CCCCOC(=O)Cn1c(=O)n(CC(=O)OCCCC)c2ccccc21	50.1	.	.	.	.	.
O=C(O)c1cc(-c2ccco2)[nH]n1	/	/	/	.	/	/
CC(=O)c1cccc(N(CC(=O)Nc2ccc(F)cc2F)S(C)(=O)=O)c1	.	.	.	.	.	76
COc1ccc(NC(=O)C2CC(=O)N(C)C(=Nc3ccc4c(c3)OCO4)S2)cc1 (configuration not stated)	/	/	.	/	/	/
COc1cccc2cc(NC(=O)C3CCCCC3)c(=O)oc12	.	.	/	.	2.4	.
Cc1csc(=Nc2ccc(S(=O)(=O)N3CCOCC3)cc2)n1Cc1ccco1	64	.	/	.	.	.
Cc1nc(C)c(C(=O)C2=C(O)C(=O)N(CCN3CCOCC3)C2c2ccco2)s1 (configuration not stated)	.	.	.	.	.	.
CCOC(=O)COc1ccc(/C=C2\NC(=S)N(CC)C2=O)cc1	/	/	.	/	/	/
CCOc1cc(S(=O)(=O)N2CCCCC2)ccc1Cl	.	.	.	.	2.5	71
Cc1ccc2c(CC(=O)OC(C)C(=O)NCc3ccc4c(c3)OCO4)coc2c1 (configuration not stated)	94	.	.	.	.	53
CCOC(=O)c1sc(NC(=O)CSc2nccc(C)n2)c(C#N)c1C	.	.	.	.	.	.
CCOc1ncccc1C(=O)N1CCN(S(=O)(=O)c2ccccc2)CC1	/	/	.	/	/	/
COC(=O)C1C(=O)OC(C)(C)C1C(C)C(=O)c1ccccc1 (configuration not stated)	.	.	.	.	.	79
O=C(c1ccccc1)N1CCN(C(=O)c2ccc3c(c2)OCCO3)CC1	/	/	.	/	/	/
COc1cccc(C(=O)N2CCN(Cc3cccc(F)c3)CC2)c1	.	.	.	.	.	98
Clc1ccc(COc2ccccn2)c(Cl)c1	.	.	.	.	.	87
COc1ccc(NC(=O)CSc2nnc(C)n2Cc2ccccc2)cc1	.	.	.	.	.	.
O=C(NCc1ccc2c(c1)OCO2)c1cccs1	66.9	.	.	/	.	92.7
Cc1cc(-n2c(C)cc(C(=O)COc3ccc4ccc(=O)oc4c3)c2C)no1	.	.	.	.	.	.
SMILES	CYP2C9 inh	CYP2C19 act	E-sel TNF inh	cytoskel mod	CYP2C9 act	CYP2C19 inhib
Cc1cc(C)n(-c2ccc(C(=O)OCC(=O)Nc3ccc(S(=O)(=O)N4CCOCC4)cc3)cc2)n1	71.2	.	.	.	.	87.9
CC(=O)c1ccc(NC(=S)NCCc2ccccn2)cc1	/	/	.	/	/	/
COCc1nc2ccccc2n1Cc1cccc(C)c1	.	.	.	.	.	.
COc1ccc(CCNC(=O)Cn2c(-c3nonc3N)nc3ccccc32)cc1OC	.	.	/	.	.	89.1
Cc1ccc(S(=O)(=O)N/N=C/C(C)(C)CO)cc1	.	.	.	.	.	.
O=C(Nc1ccc(Cl)cc1)[C@@H]1[C@@H]2C(=O)N(c3ccc(Cl)cc3)C(=O)[C@@H]2[C@H]2C=CC=NN21	59	.	.	.	.	.
CC(C)CNC(=O)COC(=O)CCC(=O)c1ccc(F)cc1	.	.	.	.	.	.
COc1ccc(CCN(Cc2cccs2)S(=O)(=O)c2ccc(S(=O)(=O)N(C)C3CCCCC3)cc2)cc1OC	/	/	.	/	/	/
CC(C)NC(=O)c1cccc(C(F)(F)F)c1	.	.	.	.	.	.
COc1ccc(C(=O)Nc2ccc(S(=O)(=O)N3CCCC3)cc2)c(OC)c1	.	.	.	.	.	.
